Over roughly 81,000 sequences, “one-hybrid fitness for binding parS DNA” has its median near -0.17; the highest 2% begin near 0.51. The sample holds the highest values, similar sequences and a random draw of the others, so the mix is not that of the screen.
B1: Caulobacter ParB omega fusion; a variant is named by its letters at X, in order, B8GW30 (parent)
chain: MESVVVGEPGMSEGRRGLGRGLSALLGEVDAAPAQAPGEQLGGSREAPIEILQRNPDQPRRTFREEDLEDLSNSIREKGVLQPILVRPSPDTAGEYQIVAGERAWRAAQRAGLKTVPIMVRELDDLAVLEIGIIENVQRADLNVLEEALSYKVLMEKFERTQENIAQTIGKSXSHVANXMRLLXLPDEVQSYLVSGELTAXHARAIAAAADPVALAKQIIEGGLSVRETEALARKAPNLSAGKSKGGRPPRVKDTDTQALESDLSSVLGLDVSIDHRGSTGTLTITYATLEQLDDLCNRLTRGI

Variants of: B1
Assay: one-hybrid fitness for binding parS DNA (scaled: cognate 1, non-cognate 0); higher = stronger binding
Settings: with parS DNA site
Procedure, shortened: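 Fitness is the rescaled log change in variant-to-wild-type read ratio, measured by Illumina sequencing of plasmids before and after bacterial one-hybrid selection. The scale puts cognate at 1 and non-cognate at 0. Selection of Caulobacter ParB libraries, four specificity codons randomised, took place in E. coli USO with a HIS3 reporter, site 19 bp from the promoter, over 48 hours at 37°C on M9-minus-histidine with 0.1 mM IPTG and 5 mM 3-AT.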

Row | Variant | one-hybrid fitness for binding parS DNA
1 | KHQR | ≤ 0.2
2 | QHCK | ≤ 0.2
3 | PRPC | ≤ 0.2
4 | YWNN | ≤ 0.2
5 | YYMS | ≤ 0.2
6 | ILCT | ≤ 0.2
7 | TTSA | ≤ 0.2
8 | RYPA | 0.212
9 | RYYA | 0.522
10 | RYCA | 0.46
11 | TDNY | ≤ 0.2
12 | RGNS | 0.862
13 | RGND | ≤ 0.2
14 | RGDP | ≤ 0.2
15 | RGDN | ≤ 0.2
16 | RGNP | ≤ 0.2
17 | RGDS | 0.551
18 | NNTG | ≤ 0.2
19 | LAFI | ≤ 0.2
20 | TKPY | ≤ 0.2
21 | ASRG | ≤ 0.2
22 | TAAN | ≤ 0.2
23 | VRSP | ≤ 0.2
24 | TLKS | ≤ 0.2

Row | Variant | one-hybrid fitness for binding parS DNA
25 | RIIP | ≤ 0.2
26 | RIPS | 0.812
27 | RIPH | ≤ 0.2
28 | RIPD | ≤ 0.2
29 | RIID | ≤ 0.2
30 | RIIS | 0.994
31 | QKRS | ≤ 0.2
32 | YTMT | ≤ 0.2
33 | HPWL | ≤ 0.2
34 | RNKG | 0.941
35 | RNVQ | ≤ 0.2
36 | RNVK | ≤ 0.2
37 | RNKQ | ≤ 0.2
38 | RNKK | ≤ 0.2
39 | RNVG | 0.619
40 | MYPT | ≤ 0.2
41 | REFV | ≤ 0.2
42 | RNMS | 0.868
43 | RNMC | 0.745
44 | RNMD | ≤ 0.2
45 | RNMY | 0.325
46 | RNMK | ≤ 0.2
47 | RNMF | ≤ 0.2
48 | RNMH | ≤ 0.2

Row | Variant | one-hybrid fitness for binding parS DNA
49 | RNMG | 0.819
50 | RNMP | ≤ 0.2
51 | RNMT | 0.678
52 | RNMN | 0.299
53 | RNML | ≤ 0.2
54 | GRCA | ≤ 0.2
55 | PERA | ≤ 0.2
56 | TDEN | ≤ 0.2
57 | YRHT | ≤ 0.2
58 | VWAT | ≤ 0.2
59 | VNSR | ≤ 0.2
60 | FTWC | ≤ 0.2
61 | RYFF | 0.256
62 | RYFT | 0.792
63 | RYAT | 0.899
64 | RYAN | 0.387
65 | RYAD | ≤ 0.2
66 | RYFD | ≤ 0.2
67 | NHVC | ≤ 0.2
68 | AYMK | ≤ 0.2
69 | PDKP | ≤ 0.2
70 | YYNR | ≤ 0.2
71 | TQLI | ≤ 0.2
72 | KLHC | ≤ 0.2

Row | Variant | one-hybrid fitness for binding parS DNA
73 | YNTM | ≤ 0.2
74 | RHNI | ≤ 0.2
75 | RKVN | 0.36
76 | RKKN | 0.356
77 | RKVS | 0.967
78 | RKKS | 0.69
79 | RKVH | ≤ 0.2
80 | RKKH | 0.317
81 | QPGI | ≤ 0.2
82 | QTTR | ≤ 0.2
83 | DASR | ≤ 0.2
84 | WTNT | ≤ 0.2
85 | MFKT | ≤ 0.2
86 | CHQS | ≤ 0.2
87 | PYYS | ≤ 0.2
88 | RHDT | 0.791
89 | RHNE | ≤ 0.2
90 | RHNQ | ≤ 0.2
91 | RHDK | ≤ 0.2
92 | RHDR | ≤ 0.2
93 | RHNT | 0.857
94 | TAQY | ≤ 0.2
95 | WPVT | ≤ 0.2
96 | QWVG | ≤ 0.2

Row | Variant | one-hybrid fitness for binding parS DNA
97 | YAIL | ≤ 0.2
98 | KTMW | ≤ 0.2
99 | TMYG | ≤ 0.2
100 | RLKM | 0.399
101 | RLKQ | ≤ 0.2
102 | RLVR | ≤ 0.2
103 | RLKC | 0.835
104 | RLVM | 0.295
105 | RLVC | 0.962
106 | TPAN | ≤ 0.2
107 | FQLR | ≤ 0.2
108 | LNTV | ≤ 0.2
109 | MPHS | ≤ 0.2
110 | CAAN | ≤ 0.2
111 | REHC | ≤ 0.2
112 | RRHC | 0.616
113 | RMHC | 0.979
114 | RCHC | 1
115 | RPHC | ≤ 0.2
116 | RMHK | ≤ 0.2
117 | RSHF | 0.257
118 | RRHQ | ≤ 0.2
119 | RMHL | ≤ 0.2
120 | RRHF | ≤ 0.2

Row | Variant | one-hybrid fitness for binding parS DNA
121 | RSHC | 0.968
122 | RDHC | ≤ 0.2
123 | MHLM | ≤ 0.2
124 | TNRP | ≤ 0.2
125 | MWSS | ≤ 0.2
126 | SVES | ≤ 0.2
127 | RRCD | ≤ 0.2
128 | RKCS | 0.855
129 | RHCS | 0.938
130 | RHCH | ≤ 0.2
131 | RICH | 0.24
132 | RKCP | ≤ 0.2
133 | RRCP | ≤ 0.2
134 | RHCP | ≤ 0.2
135 | RKCN | 0.302
136 | RICN | 0.447
137 | RICS | 1.02
138 | RRCS | 0.67
139 | PGNH | ≤ 0.2
140 | VCRG | ≤ 0.2
141 | IYRT | ≤ 0.2
142 | LYPG | ≤ 0.2
143 | CREE | ≤ 0.2
144 | CEDV | ≤ 0.2

Row | Variant | one-hybrid fitness for binding parS DNA
145 | YGYI | ≤ 0.2
146 | FTNL | ≤ 0.2
147 | MSES | ≤ 0.2
148 | RFCN | 0.375
149 | RPCS | ≤ 0.2
150 | RCCP | 0.223
151 | RLCH | 0.22
152 | RLCS | 1.03
153 | RCCS | 1.01
154 | RTCH | 0.289
155 | RLCN | 0.457
156 | RTCS | 0.99
157 | RFCP | ≤ 0.2
158 | RFCS | 1
159 | RTCP | ≤ 0.2
160 | PMLA | ≤ 0.2
161 | LCAF | ≤ 0.2
162 | IIKG | ≤ 0.2
163 | WMTR | ≤ 0.2
164 | RCFL | ≤ 0.2
165 | LMPT | ≤ 0.2
166 | VVHG | ≤ 0.2
167 | EKSI | ≤ 0.2
168 | RACP | ≤ 0.2

Row | Variant | one-hybrid fitness for binding parS DNA
169 | RMCP | ≤ 0.2
170 | RSCH | 0.223
171 | RSCN | 0.407
172 | RACH | 0.306
173 | RSCS | 0.995
174 | RACS | 1
175 | RMCS | 1.01
176 | RMCD | ≤ 0.2
177 | CVLT | ≤ 0.2
178 | RWPM | ≤ 0.2
179 | GPYM | ≤ 0.2
180 | RKFC | 0.878
181 | RKFF | ≤ 0.2
182 | RKFY | 0.363
183 | RKAM | 0.264
184 | RKAQ | ≤ 0.2
185 | RKAC | 0.878
186 | AFRC | ≤ 0.2
187 | LDSE | ≤ 0.2
188 | NVKW | ≤ 0.2
189 | VMRY | ≤ 0.2
190 | RMCT | 0.888
191 | RMCM | 0.362
192 | RTCT | 0.917

Row | Variant | one-hybrid fitness for binding parS DNA
193 | RSCM | 0.347
194 | RTCF | 0.252
195 | RPCT | ≤ 0.2
196 | RSCT | 0.809
197 | RCCT | 0.913
198 | RDCT | ≤ 0.2
199 | RECT | ≤ 0.2
200 | RMCL | ≤ 0.2
201 | RTCM | 0.298
202 | YHLN | ≤ 0.2
203 | EVTM | ≤ 0.2
204 | RFLI | ≤ 0.2
205 | QHYD | ≤ 0.2
206 | IDQR | ≤ 0.2
207 | NLHV | ≤ 0.2
208 | MGRC | ≤ 0.2
209 | RSEA | 0.476
210 | RCEA | 0.515
211 | RLEA | 0.567
212 | RAEA | 0.476
213 | RPEA | ≤ 0.2
214 | RFEA | 0.454
215 | RREA | 0.802
216 | RQEA | 0.554

Row | Variant | one-hybrid fitness for binding parS DNA
217 | TIMD | ≤ 0.2
218 | PRLC | ≤ 0.2
219 | MSLL | ≤ 0.2
220 | FHAL | ≤ 0.2
221 | SRDG | ≤ 0.2
222 | AALF | ≤ 0.2
223 | LFAM | ≤ 0.2
224 | RTEA | 0.58
225 | RHEA | 0.512
226 | RDEA | ≤ 0.2
227 | RYEA | 0.548
228 | RKEA | 0.515
229 | FASM | ≤ 0.2
230 | SHST | ≤ 0.2
231 | GLPS | ≤ 0.2
232 | DMPT | ≤ 0.2
233 | YLIW | ≤ 0.2
234 | FRKA | ≤ 0.2
235 | LMTN | ≤ 0.2
236 | GIRR | ≤ 0.2
237 | LALL | ≤ 0.2
238 | RSFK | ≤ 0.2
239 | RPFG | ≤ 0.2
240 | RCFG | 1.01

Row | Variant | one-hybrid fitness for binding parS DNA
241 | REFG | ≤ 0.2
242 | RDFG | ≤ 0.2
243 | RSFG | 0.94
244 | AKRC | ≤ 0.2
245 | QSGM | ≤ 0.2
246 | MCTL | ≤ 0.2
247 | TMTY | ≤ 0.2
248 | MHDG | ≤ 0.2
249 | WDTK | ≤ 0.2
250 | PQHA | ≤ 0.2
251 | RQVA | 0.486
252 | RQIA | 0.42
253 | RQQA | 0.548
254 | NQKA | ≤ 0.2
255 | KQQA | ≤ 0.2
256 | RQYA | 0.583
257 | RQHA | 0.57
258 | RQKA | 0.701
259 | NQHA | ≤ 0.2
260 | RQPA | ≤ 0.2
261 | PQTA | ≤ 0.2
262 | WANF | ≤ 0.2
263 | HAGM | ≤ 0.2
264 | IYPG | ≤ 0.2

Row | Variant | one-hybrid fitness for binding parS DNA
265 | LMKM | ≤ 0.2
266 | TYFC | ≤ 0.2
267 | GSSM | ≤ 0.2
268 | DQAA | ≤ 0.2
269 | KQSA | ≤ 0.2
270 | EQAA | ≤ 0.2
271 | RQAA | 0.571
272 | RQSA | 0.575
273 | DQSA | ≤ 0.2
274 | RQRA | 0.632
275 | KQRA | ≤ 0.2
276 | RQFA | 0.532
277 | DQRA | ≤ 0.2
278 | FPAS | ≤ 0.2
279 | PFLV | ≤ 0.2
280 | ENLG | ≤ 0.2
281 | YSQA | ≤ 0.2
282 | QHET | ≤ 0.2
283 | ASIT | ≤ 0.2
284 | GAHR | ≤ 0.2
285 | MLHS | ≤ 0.2
286 | VETL | ≤ 0.2
287 | LASY | ≤ 0.2
288 | RCTV | ≤ 0.2

Row | Variant | one-hybrid fitness for binding parS DNA
289 | TKMR | ≤ 0.2
290 | PQMA | ≤ 0.2
291 | RQLA | 0.568
292 | RQCA | 0.558
293 | RQMA | 0.596
294 | PQLA | ≤ 0.2
295 | RQWA | 0.544
296 | NQMA | ≤ 0.2
297 | CQLA | ≤ 0.2
298 | TQYS | ≤ 0.2
299 | HPLV | ≤ 0.2
300 | ANIE | ≤ 0.2
301 | RCYW | 0.314
302 | VLKR | ≤ 0.2
303 | HEGL | ≤ 0.2
304 | LRKS | ≤ 0.2
305 | CVSN | ≤ 0.2
306 | RQGA | 0.563
307 | CQGA | ≤ 0.2
